# Test results reported in article PMC7862700, “An all-to-all approach to the identification of sequence-specific readers for epigenetic DNA modifications on cytosine”.
# Assays:
# Experiment in all cases: DAPPL (digital affinity profiling via proximity ligation, sequencing); 10 mM Tris-HCl pH 7.5, 50 mM NaCl, 1 mM DTT, 4% glycerol, room temperature, 30 min; GST-TFs on glutathione beads, 16-mer random dsDNA library, 0.1% formaldehyde crosslink after washing; high values mean tight binding
# Settings in all cases: protein: recombinant; tags: N-terminal GST; dsDNA, one strand shown
# ETV1 = ETV1 (Homo sapiens, UniProt P50549 1-477)
# Chain of ETV1 (P50549 whole entry, the tested form may be a part): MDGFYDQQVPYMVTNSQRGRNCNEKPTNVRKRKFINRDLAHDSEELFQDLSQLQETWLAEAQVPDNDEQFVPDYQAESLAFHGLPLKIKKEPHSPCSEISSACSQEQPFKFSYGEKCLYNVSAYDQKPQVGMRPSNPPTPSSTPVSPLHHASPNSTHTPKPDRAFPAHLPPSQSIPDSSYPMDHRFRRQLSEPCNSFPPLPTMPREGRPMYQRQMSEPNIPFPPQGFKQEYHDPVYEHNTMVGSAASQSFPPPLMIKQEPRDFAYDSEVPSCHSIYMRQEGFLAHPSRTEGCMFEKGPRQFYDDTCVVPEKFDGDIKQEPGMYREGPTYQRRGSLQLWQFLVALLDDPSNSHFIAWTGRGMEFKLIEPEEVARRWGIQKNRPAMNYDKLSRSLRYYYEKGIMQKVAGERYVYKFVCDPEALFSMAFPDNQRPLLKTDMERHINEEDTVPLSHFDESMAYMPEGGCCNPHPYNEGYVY
# Outline: (§1)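 Binding signal is each hexamer's read frequency for a factor divided by its frequency in the tag-only sample. The factors were GST-fused human transcription factors from yeast, captured on glutathione beads, DNA-barcoded and pooled with that sample. Pools were incubated with 200 nmole of a random double-stranded 16-mer DNA library in Tris/NaCl/DTT/glycerol buffer at room temperature for 30 min, then washed, crosslinked with 0.1% formaldehyde, proximity-ligated with BsaI/T4 ligase (1 h, 37 °C), PCR-amplified and sequenced on an Illumina NextSeq500.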
# ERF = target: T1, ERF (Homo sapiens, UniProt P50548 1-548)
# T1 sequence: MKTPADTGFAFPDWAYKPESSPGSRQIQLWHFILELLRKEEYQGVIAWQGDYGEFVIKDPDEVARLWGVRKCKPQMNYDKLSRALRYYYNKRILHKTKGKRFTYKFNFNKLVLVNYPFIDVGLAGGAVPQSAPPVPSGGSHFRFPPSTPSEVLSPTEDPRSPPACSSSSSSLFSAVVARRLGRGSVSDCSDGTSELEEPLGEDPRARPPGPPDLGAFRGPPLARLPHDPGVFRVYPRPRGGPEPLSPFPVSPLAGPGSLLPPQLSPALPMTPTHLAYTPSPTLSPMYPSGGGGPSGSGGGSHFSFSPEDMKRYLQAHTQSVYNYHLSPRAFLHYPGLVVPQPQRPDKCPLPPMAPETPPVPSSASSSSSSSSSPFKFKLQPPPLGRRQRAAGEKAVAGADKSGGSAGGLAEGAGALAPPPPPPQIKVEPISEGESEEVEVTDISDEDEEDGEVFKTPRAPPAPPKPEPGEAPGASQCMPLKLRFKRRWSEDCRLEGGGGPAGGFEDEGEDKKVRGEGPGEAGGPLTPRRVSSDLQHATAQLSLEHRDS
# Outline: as §1
# ETV3L = target: T2, ETV3L (Homo sapiens, UniProt Q6ZN32 1-361)
# T2 sequence: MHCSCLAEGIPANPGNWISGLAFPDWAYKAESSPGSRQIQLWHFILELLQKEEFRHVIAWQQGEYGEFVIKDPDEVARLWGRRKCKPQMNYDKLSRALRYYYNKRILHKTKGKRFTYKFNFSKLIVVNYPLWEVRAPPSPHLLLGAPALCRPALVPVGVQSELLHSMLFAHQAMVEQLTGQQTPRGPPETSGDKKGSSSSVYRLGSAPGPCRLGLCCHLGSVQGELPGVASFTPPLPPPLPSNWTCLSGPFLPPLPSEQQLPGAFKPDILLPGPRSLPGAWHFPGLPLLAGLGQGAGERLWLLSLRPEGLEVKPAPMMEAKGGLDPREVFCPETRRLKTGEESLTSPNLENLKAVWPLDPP
# Outline: as §1
# ETS2 = target: T3, ETS2 (Homo sapiens, UniProt P15036 1-469)
# T3 sequence: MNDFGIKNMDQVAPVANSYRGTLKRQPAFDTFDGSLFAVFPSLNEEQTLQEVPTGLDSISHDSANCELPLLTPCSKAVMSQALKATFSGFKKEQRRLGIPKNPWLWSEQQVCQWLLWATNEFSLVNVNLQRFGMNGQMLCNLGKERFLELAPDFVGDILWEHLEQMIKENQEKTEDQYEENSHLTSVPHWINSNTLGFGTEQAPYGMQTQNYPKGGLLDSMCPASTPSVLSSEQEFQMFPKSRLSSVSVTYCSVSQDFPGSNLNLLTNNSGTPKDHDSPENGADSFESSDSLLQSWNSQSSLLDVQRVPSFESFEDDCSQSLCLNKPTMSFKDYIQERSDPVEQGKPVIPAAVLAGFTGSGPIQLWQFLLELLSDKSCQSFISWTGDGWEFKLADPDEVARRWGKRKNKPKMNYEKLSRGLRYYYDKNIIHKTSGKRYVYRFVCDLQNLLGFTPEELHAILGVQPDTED
# Outline: as §1
# SPDEF = target: T4, SPDEF (Homo sapiens, UniProt O95238 1-335)
# T4 sequence: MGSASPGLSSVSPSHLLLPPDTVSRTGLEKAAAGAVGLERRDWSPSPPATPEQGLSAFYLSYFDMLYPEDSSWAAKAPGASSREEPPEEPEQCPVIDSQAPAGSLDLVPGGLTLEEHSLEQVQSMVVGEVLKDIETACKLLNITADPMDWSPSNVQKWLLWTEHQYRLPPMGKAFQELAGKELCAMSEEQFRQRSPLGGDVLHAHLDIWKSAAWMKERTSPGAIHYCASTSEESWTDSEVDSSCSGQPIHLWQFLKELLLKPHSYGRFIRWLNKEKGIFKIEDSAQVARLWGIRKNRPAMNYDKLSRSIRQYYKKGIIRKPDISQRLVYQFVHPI
# Outline: as §1
# ETV7 = target: T5, ETV7 (Homo sapiens, UniProt Q9Y603 1-341)
# T5 sequence: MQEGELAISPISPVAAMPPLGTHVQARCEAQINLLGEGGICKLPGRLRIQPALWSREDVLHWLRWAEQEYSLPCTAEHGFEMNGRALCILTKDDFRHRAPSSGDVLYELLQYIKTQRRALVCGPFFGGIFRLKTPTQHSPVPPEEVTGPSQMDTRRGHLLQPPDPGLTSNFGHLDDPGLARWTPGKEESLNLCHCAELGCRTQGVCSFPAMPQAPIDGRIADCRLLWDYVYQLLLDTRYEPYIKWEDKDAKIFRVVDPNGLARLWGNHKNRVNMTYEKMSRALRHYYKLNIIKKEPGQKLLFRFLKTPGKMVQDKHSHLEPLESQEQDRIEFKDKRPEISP
# Outline: as §1
# ELF5 = target: T6, ELF5 (Homo sapiens, UniProt Q9UKW6-2 1-255)
# T6 sequence: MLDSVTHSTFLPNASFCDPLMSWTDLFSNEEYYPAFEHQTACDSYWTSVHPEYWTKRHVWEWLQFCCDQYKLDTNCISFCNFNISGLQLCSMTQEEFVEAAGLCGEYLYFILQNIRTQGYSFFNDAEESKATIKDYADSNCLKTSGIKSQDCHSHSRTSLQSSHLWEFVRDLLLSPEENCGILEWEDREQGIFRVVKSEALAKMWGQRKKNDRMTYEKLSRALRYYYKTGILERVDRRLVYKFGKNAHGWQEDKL
# Outline: as §1
# ETV3 = target: T7, ETV3 (Homo sapiens, UniProt P41162-2 1-143)
# T7 sequence: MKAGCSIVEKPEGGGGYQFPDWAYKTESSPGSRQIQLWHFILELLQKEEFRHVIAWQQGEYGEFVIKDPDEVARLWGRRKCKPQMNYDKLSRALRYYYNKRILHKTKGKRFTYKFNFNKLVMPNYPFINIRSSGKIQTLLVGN
# Outline: as §1
# ETV6 = ETV6 (Homo sapiens, UniProt P41212 1-452)
# Chain of ETV6 (P41212 whole entry): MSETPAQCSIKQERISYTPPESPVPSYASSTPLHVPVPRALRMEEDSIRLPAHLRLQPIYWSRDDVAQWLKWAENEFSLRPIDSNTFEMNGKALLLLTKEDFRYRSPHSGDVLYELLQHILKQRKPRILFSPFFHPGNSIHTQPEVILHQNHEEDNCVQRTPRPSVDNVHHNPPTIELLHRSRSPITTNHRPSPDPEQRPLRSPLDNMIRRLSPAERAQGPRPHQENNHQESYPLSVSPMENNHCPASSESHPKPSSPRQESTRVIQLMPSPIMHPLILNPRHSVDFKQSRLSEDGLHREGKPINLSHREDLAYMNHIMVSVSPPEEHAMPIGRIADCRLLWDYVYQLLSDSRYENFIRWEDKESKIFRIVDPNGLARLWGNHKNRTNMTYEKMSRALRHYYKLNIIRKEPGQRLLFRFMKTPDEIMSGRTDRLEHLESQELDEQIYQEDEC
# Outline: as §1
sequence,measurement,setting,value
TTGCAT,binding signal,ETV1,"1.5 fold enrichment (6-mer frequency, TF over GST control)"
same,binding signal,ERF,"1.37 fold enrichment (6-mer frequency, TF over GST control)"
same,binding signal,ETV3L,"1.56 fold enrichment (6-mer frequency, TF over GST control)"
same,binding signal,ETS2,"1.42 fold enrichment (6-mer frequency, TF over GST control)"
same,binding signal,SPDEF,"1.51 fold enrichment (6-mer frequency, TF over GST control)"
same,binding signal,ETV7,"1.35 fold enrichment (6-mer frequency, TF over GST control)"
same,binding signal,ELF5,"1.4 fold enrichment (6-mer frequency, TF over GST control)"
same,binding signal,ETV3,"1.49 fold enrichment (6-mer frequency, TF over GST control)"
same,binding signal,ETV6,"1.38 fold enrichment (6-mer frequency, TF over GST control)"
